Measurements from PubChem BioAssay.
“And” between values parts separate entries of the source, which are not always exact repeats. Identical values can stand only once. The source made the active and inactive calls. Cut-off read from the data, not from the text of the source, unless noted: active = inhibition above about 80%; inactive = the rest.

Legend:
[1] = growth inhibition, single agent or in combination, cell-based, chromothripsis tumors, cisplatin or BGB combos (AID 1671449); conditions: LFS_MB_P medulloblastoma cells;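 note: cells exposed for 96 hours; 0% = vehicle DMSO and 100% = killing by high DMSO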
[2] = growth inhibition, single agent and combos, cell-based, chromothripsis tumors, cisplatin or BGB combos (AID 1671450); conditions: HDN33 neuroblastoma cells, stronger effect = higher value;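 note: cells exposed to compound for four days; 0% = vehicle DMSO and 100% = cell killing by high DMSO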
[3] = growth inhibition, single agents and combos, ICB984, cell-based, cisplatin or BGB combos, synergistic combos for chromothripsis tumors (AID 1671451; call rule not given here;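 note: cells exposed for 96 hours before readout; 0% = vehicle DMSO and 100% = killing by high DMSO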); conditions: ICB984 medulloblastoma cells, drug combinations, stronger effect = higher value
[4] = growth inhibition, single agents and combos, LFS_MB_1R, cell-based, cisplatin or BGB combos, synergistic combos for chromothripsis tumors (AID 1671452); conditions: LFS_MB_1R medulloblastoma cells, stronger effect = higher value;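 note: cells exposed for 96 hours before readout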
[5] = growth inhibition, single agents and combos, HTB85, cell-based, BGB or cisplatin IC20 combos, synergistic combos for chromothripsis tumors (AID 1671453); conditions: HTB85 osteosarcoma cells, drug combinations, stronger effect = higher value;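 note: cells exposed for 96 hours before readout; 0% = vehicle DMSO and 100% = high DMSO killing control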
[6] = growth inhibition, single agents and combos, CRL2098, cell-based, BGB or cisplatin IC20 combos, synergistic combos for chromothripsis tumors (AID 1671454); conditions: CRL2098 osteosarcoma cells, drug combinations, stronger effect = higher value;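 note: cells exposed for 96 h before readout; 0% = vehicle DMSO and 100% = killing by high DMSO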
[7] = growth inhibition, single agents and combos, HD-MB03, cell-based, BGB or cisplatin IC20 combos, synergistic combos for chromothripsis tumors (AID 1671455; in the data active = inhibition above about 83%;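 note: 0% = vehicle DMSO and 100% = high DMSO as cytotoxic control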); conditions: HD-MB03 medulloblastoma cells, stronger effect = higher value
[8] = growth inhibition, single agents and combos, UWB1.289, cell-based, BGB or cisplatin combos, synergistic combos for chromothripsis tumors (AID 1671456); conditions: UWB1.289 ovarian carcinoma cells, stronger effect = higher value;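 note: cells exposed to compound for four days; 0% = vehicle DMSO and 100% = killing by high DMSO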
[9] = growth inhibition, single agents and combos, LFS_MB_2R, cell-based, cisplatin combos, synergistic combos for chromothripsis tumors (AID 1671457); conditions: LFS_MB_2R medulloblastoma cells, stronger effect = higher value;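 note: cells exposed to compound for four days before readout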
[10] = growth inhibition, MDA-MB-436, cell-based, BGB or cisplatin combos, synergistic combos for chromothripsis tumors (AID 1671458; call rule not given here;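 note: cells exposed for 96 hours; 0% = vehicle DMSO and 100% = killing by high DMSO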); conditions: MDA-MB-436 breast carcinoma growth inhibition, drug combinations, stronger effect = higher value
[11] = UWB1.289_BRCA1 ovarian cancer growth, cell-based, BGB or cisplatin combinations (AID 1671459); conditions: UWB1.289 BRCA1 ovarian carcinoma, drug combinations, stronger effect = higher value
[12] = drug combination toxicity in non-malignant astrocytes – cell-based, BGB or cisplatin IC20 combos, cytotoxicity control for chromothriptic childhood tumor combination screen (AID 1671460); conditions: Human astrocytes, viability inhibition, drug combinations, at 0.5 µM, stronger effect = higher value;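 note: cells exposed to compounds for 96 hours before viability readout; 0% = vehicle and 100% = killing control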
[13] = BT084 cell growth, single and combined drugs, ICGC_MB145, cisplatin and BGB IC40 combos (AID 1671461); conditions: BT084 medulloblastoma cells, drug combinations, stronger effect = higher value;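 note: cells exposed to drugs for 96 hours; 0% = vehicle DMSO and 100% = high DMSO full killing control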
[14] = RCMB18 cell growth, single agent and combined, cisplatin and BGB IC40 combos (AID 1671462); conditions: RCMB18 medulloblastoma cells, stronger effect = higher value;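 note: cells exposed to compound for four days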
[15] = CRL1545 cell growth, single agent and combined, cisplatin and BGB IC20 combos (AID 1671464); conditions: CRL1545 osteosarcoma cells, stronger effect = higher value;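 note: cells exposed to compound for 96 hours before readout; 0% = vehicle DMSO and 100% = high DMSO killing control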
[16] = at 0.5 µM, stronger effect = higher value
[17] = measured here: combination with BGB IC20, at 0.005 µM
[18] = measured here: combination with BGB IC40, at 0.005 µM
[19] = measured here: combination with BGB IC40, at 0.05 µM
[20] = measured here: combination with cisplatin, at 0.5 µM, stronger effect = higher value
[21] = measured here: combination with cisplatin, at 5 µM, stronger effect = higher value
[22] = measured here: with BGB IC20 combination, at 0.5 µM
[23] = measured here: with cisplatin IC20 combination, at 0.5 µM
[24] = measured here: 5 uM single agent, at 5 µM
[25] = measured here: combination with cisplatin, at 0.5 µM
[26] = measured here: combination with cisplatin, at 5 µM
[27] = measured here: with BGB IC20, at 0.5 µM
[28] = measured here: with BGB IC20, at 5 µM
[29] = measured here: with cisplatin IC20, at 0.5 µM
[30] = measured here: with cisplatin IC20, at 5 µM
[31] = measured here: combination with BGB at IC20, at 0.5 µM
[32] = measured here: combination with cisplatin at IC20, at 0.5 µM
[33] = measured here: combo with BGB at IC20, at 0.5 µM
[34] = measured here: combo with cisplatin at IC20, at 0.5 µM
[35] = measured here: inhibition with BGB combination, at 0.05 µM
[36] = measured here: inhibition with cisplatin combination, at 0.05 µM
[37] = measured here: BGB combination, at 0.5 µM
[38] = measured here: BGB combination, at 5 µM
[39] = measured here: cisplatin combination, at 0.5 µM
[40] = measured here: cisplatin combination, at 5 µM
[41] = BGB combination, concentration series, at 5 µM
[42] = cisplatin combination, concentration series, at 5 µM
[43] = measured here: combo with BGB IC20
[44] = measured here: combo with cisplatin IC20
[45] = cisplatin combination, at 0.5 µM
[46] = measured here: BGB IC40 combination 0.05 uM, at 0.05 µM
[47] = measured here: BGB IC40 combination, at 0.05 µM

## Nc1nc(F)nc2c1ncn2C1OC(CO)C(O)C1O (stereo unspecified)
[1]; [16]
  inhibition: -23.4% (inactive) and 5.5% (inactive)
[1]; [17]
  inhibition: -13.1% and 10.2%
[1]; [18]
  inhibition: -4.16% and 17.3%
[1]; [19]
  inhibition: -14.8% and 4.66%
[1]; [20]
  inhibition: -27.4% and 14.8%
[1]; [21]
  inhibition: 85.8% and 94.5%
[2]; BGB combo, at 5 µM
  inhibition: 27.6% and 14.7%
[2]; at 0.5 µM
  inhibition: -7.43% (inactive) and -36.4% (inactive)
[2]; cisplatin combo, at 5 µM
  inhibition: 20.8% and 7.89%
[2]; [22]
  inhibition: 3.36% and -26.3%
[2]; [23]
  inhibition: -16.4% and -54.5%
[2]; single agent, at 5 µM
  inhibition: 45.6% and 12.3%
[3]; BGB IC20 combo, at 0.005 µM
  inhibition: 20.7% and -6.33%
[3]; BGB IC40 combo, at 0.005 µM
  inhibition: -14.7% and -39.6%
[3]; BGB IC40 combo, at 0.05 µM
  inhibition: 0.533% and 4.89%
[3]; at 0.5 µM
  inhibition: -14.3% (inactive) and -20.5% (inactive)
[3]; cisplatin combo, at 0.05 µM
  inhibition: -3.04% and 2.23%
[3]; cisplatin combo, at 0.5 µM
  inhibition: -8.41% and -26.1%
[3]; cisplatin combo, at 5 µM
  inhibition: -23% and -33%
[3]; [24]
  inhibition: -7.66% and -8.57%
[4]; at 0.5 µM
  inhibition: -2.13% (inactive) and -19.9% (inactive)
[4]; [19]
  inhibition: 3.73% and -32%
[4]; [25]
  inhibition: 9.09% and -1.53%
[4]; [26]
  inhibition: 76.5% and 57.3%
[5]; at 0.5 µM
  inhibition: 3.43% (inactive) and -25.3% (inactive)
[5]; [27]
  inhibition: -0.749% and -38.9%
[5]; [28]
  inhibition: 44.9% and 11%
[5]; [29]
  inhibition: 2.7% and -32%
[5]; [30]
  inhibition: 37% and 41.2%
[5]; single agent, at 5 µM
  inhibition: 58.5% and 39.5%
[6]; at 0.5 µM
  inhibition: 94% (active) and 94.9% (active)
[6]; [31]
  inhibition: 94.8% and 95%
[6]; [32]
  inhibition: 91.9% and 95.1%
[7]; at 0.5 µM
  inhibition: 5.8% (inactive) and 2.84% (inactive)
[7]; [33]
  inhibition: 3.8% and -3.69%
[7]; [34]
  inhibition: 2.93% and 14.9%
[8]; at 0.5 µM
  inhibition: 2.58% (inactive) and -11.8% (inactive)
[8]; [35]
  inhibition: -5.13% and -19.7%
[8]; [36]
  inhibition: -18.9% and -14.7%
[9]; at 0.5 µM
  inhibition: 12% (inactive) and -3.14% (inactive)
[9]; [25]
  inhibition: 3.75% and 4.65%
[9]; [26]
  inhibition: 69.4% and 48.7%
[10]; at 0.5 µM
  inhibition: 2.72% (inactive) and -8.67% (inactive)
[10]; [37]
  inhibition: 0.63% and 6.32%
[10]; [38]
  inhibition: 12.4%
[10]; [39]
  inhibition: -0.776% and -26.9%
[10]; [40]
  inhibition: 1.99% and 20.7%
[11]; [41]
  inhibition: 34% and 13%
[11]; at 0.5 µM
  inhibition: 3.6% (inactive) and -10.5% (inactive)
[11]; [42]
  inhibition: 32.8% and 23%
[12]
  inhibition: 13.7% (inactive) and -16.7% (inactive)
[12]; [43]
  inhibition: 0.417% and -14%
[12]; [44]
  inhibition: 20% and -36.2%
[13]; at 0.5 µM
  inhibition: -17.4% (inactive) and 8.96% (inactive)
[13]; [45]
  inhibition: -38.6% and 6.07%
[13]; cisplatin combination, at 5 µM
  inhibition: 36.8% and 59.3%
[13]; [46]
  inhibition: -18.2% and 2.24%
[13]; single agent, at 5 µM
  inhibition: -9.05% and -4.51%
[14]; at 0.5 µM
  inhibition: 0.9% (inactive) and -15.3% (inactive)
[14]; cisplatin combo, at 5 µM
  inhibition: 44.7% and 68%
[14]; [47]
  inhibition: 1.47% and -4.03%
[14]; [25]
  inhibition: 30.2% and -17.9%
[14]; single agent, at 5 µM
  inhibition: 8.81% and -20.7%
[15]; at 0.5 µM
  inhibition: 8.8% (inactive) and -39.7% (inactive)
[15]; [22]
  inhibition: 5.25% and -35.7%
[15]; [23]
  inhibition: 9.12% and -44.9%
[15]; single agent, at 0.05 µM
  inhibition: -7.3% and -43.1%
[15]; single agent, at 5 µM
  inhibition: 24% and -66.2%

## CC1OC(CC(=O)O)CC2=C1C(=O)c1c(O)cccc1C2=O (stereo unspecified)
[1]; [16]
  inhibition: 13.6% (inactive)
[1]; [17]
  inhibition: -20.4%
[1]; [18]
  inhibition: -16.6%
[1]; [19]
  inhibition: 120%
[1]; [20]
  inhibition: 28.7%
[1]; [21]
  inhibition: 128%
[2]; BGB combo, at 5 µM
  inhibition: 100%
[2]; at 0.5 µM
  inhibition: 99.9% (active)
[2]; cisplatin combo, at 5 µM
  inhibition: 99.9%
[2]; [22]
  inhibition: 99.9%
[2]; [23]
  inhibition: 99.9%
[2]; single agent, at 5 µM
  inhibition: 99.9%
[3]; BGB IC20 combo, at 0.005 µM
  inhibition: 101%
[3]; BGB IC40 combo, at 0.005 µM
  inhibition: 102%
[3]; BGB IC40 combo, at 0.05 µM
  inhibition: 102%
[3]; at 0.5 µM
  inhibition: 0.28% (inactive)
[3]; cisplatin combo, at 0.05 µM
  inhibition: 102%
[3]; cisplatin combo, at 0.5 µM
  inhibition: 10.8%
[3]; cisplatin combo, at 5 µM
  inhibition: 102%
[3]; [24]
  inhibition: 98.7%
[4]; at 0.5 µM
  inhibition: 106% (active)
[4]; [19]
  inhibition: 101%
[4]; [25]
  inhibition: 111%
[4]; [26]
  inhibition: 106%
[5]; at 0.5 µM
  inhibition: 99.9% (active)
[5]; [27]
  inhibition: 100%
[5]; [28]
  inhibition: 100%
[5]; [29]
  inhibition: 99.9%
[5]; [30]
  inhibition: 99.7%
[5]; single agent, at 5 µM
  inhibition: 99.7%
[6]; at 0.5 µM
  inhibition: 100% (active)
[6]; [31]
  inhibition: 100%
[6]; [32]
  inhibition: 100%
[7]; at 0.5 µM
  inhibition: 99.8% (active)
[7]; [33]
  inhibition: 99.9%
[7]; [34]
  inhibition: 99.8%
[8]; at 0.5 µM
  inhibition: 102% (active)
[8]; [35]
  inhibition: 65.9%
[8]; [36]
  inhibition: 91.2%
[9]; at 0.5 µM
  inhibition: 106% (active)
[9]; [25]
  inhibition: 105%
[9]; [26]
  inhibition: 105%
[10]; at 0.5 µM
  inhibition: 102% (active)
[10]; [37]
  inhibition: 103%
[10]; [38]
  inhibition: 103%
[10]; [39]
  inhibition: 101%
[10]; [40]
  inhibition: 109%
[11]; [41]
  inhibition: 121%
[11]; at 0.5 µM
  inhibition: 111% (active)
[11]; [42]
  inhibition: 132%
[12]
  inhibition: 102% (active)
[12]; [43]
  inhibition: 105%
[12]; [44]
  inhibition: 101%
[13]; at 0.5 µM
  inhibition: 106% (active)
[13]; [45]
  inhibition: 108%
[13]; cisplatin combination, at 5 µM
  inhibition: 110%
[13]; [46]
  inhibition: 67.7%
[13]; single agent, at 5 µM
  inhibition: 107%
[14]; at 0.5 µM
  inhibition: 99.3% (active)
[14]; cisplatin combo, at 5 µM
  inhibition: 103%
[14]; [47]
  inhibition: 97.5%
[14]; [25]
  inhibition: 102%
[14]; single agent, at 5 µM
  inhibition: 101%
[15]; at 0.5 µM
  inhibition: 99.9% (active)
[15]; [22]
  inhibition: 99.9%
[15]; [23]
  inhibition: 99.9%
[15]; single agent, at 0.05 µM
  inhibition: 99.9%
[15]; single agent, at 5 µM
  inhibition: 99.9%
